Test [1] in a line: qHTS assay to identify small molecule agonists of H2AX (AID 1224845; active = well fitted activation curve with a large enough effect in the signal ratio in the repeat runs, not every such curve was filed as active; the % refers to the signal ratio). The essentials: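 Phospho-H2AX Ser139 measured by HTRF (ex 320 nm; em 665 and 620 nm) after 24 hr antibody incubation. Compounds, 15 concentrations, 0.76% DMSO, were applied to CHO-K1 cells for 3hr at 37C before lysis.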
For orientation: In qHTS, concentration-response curves come from the screen itself.

Test [2] is described as follows: qHTS assay to identify small molecule agonists of H2AX - cell viability counter screen (AID 1224847; calls by dose curve;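 also: wild-type CHO-K1 cells; top concentration of the series differs between compounds; nearly all actives have a fitted effect of over 30% in size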). In outline:
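CHO-K1 wt, 1000 cells/well, o/n 37C; cpds 15 conc, 3 h 37C, 0.76% DMSO; CellTiter-Glo, 30 min RT, luminescence.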

Test [3] is described as follows: qHTS assay to identify small molecule antagonists of the estrogen related receptor (ERR) signaling pathway from Tox21 library (AID 1224848). Also: nearly all actives have a fitted effect of over 50% in size. The essentials: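 ERR cell line, 2,000 cells/well. 6 h settle, then compound (DMSO) added; 18 h at 37 C; ONE-Glo luminescence after 30 min RT.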
Test [4] in a line: qHTS assay to identify small molecule agonists of the estrogen related receptor (ERR) signaling pathway from Tox21 library (AID 1224849; calls by dose curve; also: nearly all actives have a fitted effect of over 15% in size). The settings on record: ERR reporter cell line, ONE-Glo luciferase, 18 h; at 92.4 µM (top of the series) unless noted. The essentials:
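Luminescent agonist read-out (One-Glo, 30-minute room-temperature incubation) following 18-hour compound treatment at 37 C of the ERR cell line, which had been plated 6 hours before dosing.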

A short description of test [5]: A CellTox Green Cytotoxicity Assay to monitor cytotoxicity in HEK293 cells - 0 hour (AID 1224869). Also: nearly all actives have a fitted effect of over 50% in size. The essentials:
(§1)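 Fluorescence from a DNA-binding dye excluded by viable cells was measured repeatedly in the same HEK293 wells (600 cells/well) during continuous compound exposure at 37 C. Each assay gives one read point: 0, 8, 16, 24, 32 or 40 h.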

Test [6] can be described thus: qHTS RealTime-Glo MT Cell Viability Assay in HepG2 cells - 40 hour (AID 1224870). Also: nearly all actives have a fitted effect of over 50% in size. The essentials:
(§2)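 Real-time viability: cells seeded at 600 per well together with NanoLuc and cell-permeant prosubstrate, compounds added after 5 h incubation. Luminescence tracked at 0, 8, 16, 24, 32 and 40 h of exposure.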

Test [7] in a line: qHTS RealTime-Glo MT Cell Viability Assay in HEK293 cells - 16 hour (AID 1224872). Also: top concentration of the series differs between compounds; nearly all actives have a fitted effect of over 50% in size. In outline:
(§3)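 HEK293 cells seeded with NanoLuc/prosubstrate reagent, rested 5 h at 37 C, then dosed and kept at 37 C up to 40 h. Nonlytic real-time luminescence from viable cells read at 0, 8, 16, 24, 32 and 40 h.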

The nature of test [8]: qHTS RealTime-Glo MT Cell Viability Assay in HepG2 cells - 8 hour (AID 1224873). Also: nearly all actives have a fitted effect of over 55% in size. In outline: as §2
A short description of test [9]: qHTS RealTime-Glo MT Cell Viability Assay in HEK293 cells - 40 hour (AID 1224874). Also: nearly all actives have a fitted effect of over 50% in size. The conditions noted are these: RealTime-Glo luminescence; max response: stronger effect = lower value. In outline:
(§4)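 Luminescence, which tracks viable cell number through reduction of the prosubstrate to a NanoLuc substrate, was read over continuous 37 C culture. Cells (600/well) were premixed with reagent and rested 5 h before 23 nL of compound in DMSO was pinned.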

Test [10] can be described thus: A CellTox Green Cytotoxicity Assay to monitor cytotoxicity in HEK293 cells - 24 hour (AID 1224875). Also: nearly all actives have a fitted effect of over 45% in size. In outline:
as §1

Test [11] is described as follows: A CellTox Green Cytotoxicity Assay to monitor cytotoxicity in HepG2 cells - 16 hour (AID 1224876). Also: nearly all actives have a fitted effect of over 45% in size. In outline:
(§5)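 Real-time cytotoxicity: fluorescence of a cell-impermeant cyanine dye binding DNA of dead HepG2 cells, measured repeatedly (0–40 h) during compound exposure at 37 C. Cells seeded 600/well with reagent, dosed after 5 h.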

Test [12] can be described thus: qHTS RealTime-Glo MT Cell Viability Assay in HepG2 cells - 32 hour (AID 1224877). Also: nearly all actives have a fitted effect of over 55% in size. In outline:
(§6)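 HepG2 cells (600/well) were dispensed with RealTime-Glo reagents, incubated 5 h at 37 °C, then treated with compounds in DMSO for up to 40 h. Nonlytic NanoLuc luminescence reflecting viable cells was read at each stated time point.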

The nature of test [13]: A CellTox Green Cytotoxicity Assay to monitor cytotoxicity in HepG2 cells - 24 hour (AID 1224878). Also: nearly all actives have a fitted effect of over 45% in size. Also: potency is read from the fitted curve at half-maximal effect. The essentials: as §5
Test [14] is described as follows: A CellTox Green Cytotoxicity Assay to monitor cytotoxicity in HepG2 cells - 40 hour (AID 1224879). Also: nearly all actives have a fitted effect of over 40% in size. Also: potency is read from the fitted curve at half-maximal effect. In outline: as §5
The nature of test [15]: qHTS RealTime-Glo MT Cell Viability Assay in HEK293 cells - 0 hour (AID 1224880). Also: nearly all actives have a fitted effect of over 45% in size. Also: potency is read from the fitted curve at half-maximal effect. The essentials: as §4
The nature of test [16]: qHTS assay to identify small molecule agonists of the hypoxia (HIF-1) signaling pathway (AID 1224846; active = well fitted activation curve with a large enough effect in the signal ratio in the repeat runs, not every such curve was filed as active; the % refers to the signal ratio). The essentials: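 Compounds added to ME-180 cells carrying hypoxia-response-element beta-lactamase reporter (0.5% dialyzed FBS, 5 h preplating), 17 h at 37C; agonist activity detected by CCF4-AM B/G FRET read-out.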
Test [17] in a line: qHTS RealTime-Glo MT Cell Viability Assay in HepG2 cells - 24 hour (AID 1224867). Also: nearly all actives have a fitted effect of over 50% in size. The essentials: as §6
Test [18] is described as follows: qHTS RealTime-Glo MT Cell Viability Assay in HEK293 cells - 32 hour (AID 1224868). The essentials: as §3
Test [19] is described as follows: A CellTox Green Cytotoxicity Assay to monitor cytotoxicity in HEK293 cells - 40 hour (AID 1224871). Also: nearly all actives have a fitted effect of over 45% in size. The essentials: as §1

Here are results for seven compounds from PubChem BioAssay (Tox21).

Values without a mark were called inactive. Inconclusive results are not listed. Calls of active or inactive are those of the source. Unless noted, calls follow the shape of the dose curve; as a rule, active = well fitted curve in the direction sought with a large enough effect in the repeat runs; inconclusive = weak or mixed curves; inactive = no such curve, though single readings can be large; an effect the other way counts as inactive or inconclusive.
% is scaled to controls: 0 for no effect and ±100 for the full control effect.

Take `CC1CC(OC(=O)C(O)c2ccccc2)CC(C)(C)N1C` (stereo not given): the Potency result in [1], in [2], in test [3], in test [5], in [6] and in test [7] was “inactive” each time. For the same compound, the Potency entry in test [8], in test [10], in test [11], in test [12], in [13] and in [14] was “inactive” throughout. Moreover, the Potency entry in test [15] is “inactive”. In addition, the activity change, positive = activation in test [4] was -3.41% [at 42.5 µM]. The max response in test [9] is 0.136%.
On to `C=Cc1ccc(S(=O)(=O)O)cc1`, for which the Potency result in [1], in [2], in test [3], in test [17], in test [18] and in [5] was “inactive” throughout. Moreover, the Potency entry in test [7], in [8] and in [15] was “inactive” each time. The compound was classed as inactive in test [16]. Also, the activity change, positive = activation in [4] was 6.91%. The max response in [9] is -10.1%. Besides, the Potency in test [13] was 49 µM (active); in test [14], 54.9 µM (active).
For the compound `Cc1cc(C)c(N)cc1C`, the Potency entry in test [1], in test [2], in test [17], in [18], in test [5] and in test [19] was “inactive” throughout. Besides, the Potency entry in [7], in test [8], in test [10], in test [11], in test [13] and in test [14] was “inactive” throughout. The Potency entry in test [15] was “inactive”. Besides, the call in [16] was inactive. Besides, the max response in test [9] is 1.12%.
Regarding `CC(C)Nc1cccnc1N1CCN(C(=O)c2cc3cc(NS(C)(=O)=O)ccc3[nH]2)CC1`, the Potency result in test [1], in [2], in [18], in test [5], in test [19] and in test [7] was “inactive” in each case. Besides, the Potency entry in test [8], in [10], in [11], in test [12], in test [13] and in test [14] was “inactive” each time. In addition, the compound was called inactive in [16]. Moreover, in test [4], the activity change, positive = activation is -20.7% [at 42.5 µM]. The max response in [9] was -29%. The Potency in test [15] was 9.52 µM (active).
Take `CCC1NC(=O)c2cc(S(N)(=O)=O)c(Cl)cc2N1` (stereo not given): the Potency entry in test [1], in [2], in [18], in test [5], in test [6] and in [19] was “inactive” each time. The Potency entry in [7], in [8], in test [10], in test [11], in [12] and in test [13] was “inactive” in each case. Moreover, the Potency entry in test [14] and in test [15] was “inactive” each time. In addition, in test [16], the result was inactive. In addition, the max response in [9] was 6.45%.
As to `CCC(OCCCOC)OC(C)=O` (stereo not given), the Potency entry in test [1], in test [2], in test [17], in test [18], in test [5] and in test [6] was “inactive” throughout. In addition, the Potency entry in test [19], in test [7], in [8], in [10], in test [11] and in test [12] was “inactive” throughout. Further, the Potency result in [13], in test [14] and in [15] was “inactive” throughout. In test [16], the call was inactive. The max response in [9] was 3.03%.
With `C=CC(C)(CCC=C(C)C)OC(=O)CC(C)C` (stereo not given), the Potency result in test [1], in test [2], in test [17], in [18], in test [5] and in test [6] was “inactive” throughout. The Potency result in test [19], in [7], in test [8], in test [10], in [11] and in [12] was “inactive” throughout. Besides, the Potency result in test [13], in test [14] and in test [15] was “inactive” throughout. Further, the result in test [16] was inactive. The max response in test [9] was 7.92%.
